Data: PubChem BioAssay (Tox21)
Results filed as inconclusive are left out. Active and inactive are the calls of the source. Unless noted, calls follow the shape of the dose curve; as a rule, active = well fitted curve in the direction sought with a large enough effect in the repeat runs; inconclusive = weak or mixed curves; inactive = no such curve, though single readings can be large; an effect the other way counts as inactive or inconclusive.

Tests used:
[1] = A CellTox Green Cytotoxicity Assay to monitor cytotoxicity in HEK293 cells - 32 hour (AID 1224881); also: nearly all actives have a fitted effect of over 40% in size
How it was run: (§1)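 Dead-cell fluorescence measured kinetically: asymmetric cyanine dye, HEK293, 600 cells/well, 5 h settle, 23 nL cpd/DMSO, 37 C, reads 0–40 h every 8 h.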

[2] = A CellTox Green Cytotoxicity Assay to monitor cytotoxicity in HepG2 cells - 0 hour (AID 1224882); also: nearly all actives have a fitted effect of over 35% in size
How it was run: (§2)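 First, HepG2 cells (600/well) mixed with reagent were plated; second, after 5 h at 37 C they received compounds via pintool; third, fluorescence was measured at 0 h through 40 h at 8 h intervals.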

[3] = A CellTox Green Cytotoxicity Assay to monitor cytotoxicity in HepG2 cells - 32 hour (AID 1224883); also: nearly all actives have a fitted effect of over 50% in size
How it was run: as §2

[4] = A CellTox Green Cytotoxicity Assay to monitor cytotoxicity in HEK293 cells - 8 hour (AID 1224884); also: nearly all actives have a fitted effect of over 35% in size
How it was run: as §1

[5] = qHTS RealTime-Glo MT Cell Viability Assay in HepG2 cells - 16 hour (AID 1224885); also: nearly all actives have a fitted effect of over 50% in size
How it was run: (§3)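 HepG2 cells (600/well) were dispensed with RealTime-Glo reagents, incubated 5 h at 37 °C, then treated with compounds in DMSO for up to 40 h. Nonlytic NanoLuc luminescence reflecting viable cells was read at each stated time point.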

[6] = qHTS RealTime-Glo MT Cell Viability Assay in HEK293 cells - 24 hour (AID 1224886); also: top concentration of the series differs between compounds; nearly all actives have a fitted effect of over 50% in size
How it was run: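 HEK293 cells seeded with NanoLuc/prosubstrate reagent, rested 5 h at 37 C, then dosed and kept at 37 C up to 40 h. Nonlytic real-time luminescence from viable cells read at 0, 8, 16, 24, 32 and 40 h.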

[7] = qHTS RealTime-Glo MT Cell Viability Assay in HEK293 cells - 8 hour (AID 1224887); also: top concentration of the series differs between compounds; nearly all actives have a fitted effect of over 50% in size
How it was run: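 600 HEK293 cells per well, dispensed already mixed with RealTime-Glo MT reagents. Compound dosing came 5 h later. The same wells were read for luminescence at 0, 8, 16, 24, 32 and 40 h of exposure at 37 C.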

[8] = A CellTox Green Cytotoxicity Assay to monitor cytotoxicity in HEK293 cells - 16 hour (AID 1224888); also: nearly all actives have a fitted effect of over 35% in size
How it was run: as §1

[9] = qHTS RealTime-Glo MT Cell Viability Assay in HepG2 cells - 0 hour (AID 1224889); also: nearly all actives have a fitted effect of over 50% in size
How it was run: as §3

[10] = A CellTox Green Cytotoxicity Assay to monitor cytotoxicity in HepG2 cells - 8 hour (AID 1224890); also: nearly all actives have a fitted effect of over 45% in size
How it was run: as §2

[11] = qHTS assay to identify small molecule antagonists of the estrogen receptor alpha (ER-alpha) signaling pathway using the BG1 cell line in the presence of 0.1 nM 17-beta-estradiol - cell viability counter screen (AID 1259241); also: nearly all actives have a fitted effect of over 40% in size
How it was run: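 Following 5 days in phenol red-free medium with charcoal-stripped serum, VM7Luc4E2 cells received test compounds alongside 0.1 nM 17beta-estradiol (final) at 37C for 22 hr. Live cells were then quantified via protease-substrate fluorescence.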

[12] = qHTS assay to identify small molecule antagonists of the androgen receptor (AR) signaling pathway using the MDA cell line in the presence of 0.5 nM R1881 - cell viability counter screen (AID 1259242); also: nearly all actives have a fitted effect of over 45% in size
How it was run: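 qHTS format. MDA-kb2 (MMTV-luc, AR/GR responsive) + cpd + 0.5 nM R1881 final, 16 hr 37C/0% CO2 → CellTiter-Fluor 30 min → fluorescence intensity.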

[13] = qHTS assay to identify small molecule HDAC inhibitors (AID 1259364);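 also: wild-type HCT-116 cells with endogenous class I/II HDAC activity; top concentration of the series differs between compounds; nearly all actives have a fitted effect of over 45% in size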
How it was run: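 Quantitative high-throughput format: overnight-seeded HCT-116 cells got compounds for 2 hr at 37C; HDAC-Glo I/II reagent added, 30 min RT, luminescence measured.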

[14] = qHTS assay to identify small molecule HDAC inhibitors - cell viability counter screen (AID 1259365)
How it was run: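 HCT-116 wild-type, overnight attachment; 2hr drug exposure, 37C; CellTiter-Glo luminescent ATP readout after 30min RT.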

[15] = qHTS assay to identify small molecule agonists of the sonic hedgehog signaling (Shh) pathway - cell viability counter screen (AID 1259366); also: nearly all actives have a fitted effect of over 50% in size
How it was run: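 Compounds in DMSO were pin-transferred onto 3T3 Gli1-Luc cells that had settled 4hr; plates then stood 24hr at 37C and 5% CO2. One hour before the end, CellTiter-Fluor was added and fluorescence recorded.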

[16] = qHTS assay to identify small molecule antagonists of the sonic hedgehog signaling (Shh) pathway - cell viability counter screen (AID 1259367); also: nearly all actives have a fitted effect of over 55% in size
How it was run: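 Cytotoxicity was assessed in parallel with Shh reporter activity by measuring live-cell protease fluorescence (CellTiter-Fluor) in NIH/3T3 cells stably carrying Gli1-Luc, treated with compound under conditioned medium stimulation for 23 hr plus 1 hr reagent incubation.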

[17] = qHTS assay to identify small molecule agonists of the sonic hedgehog signaling (Shh) pathway (AID 1259368; calls by dose curve;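 also: NIH/3T3-derived 3T3Gli1-Luc cells carrying a stable Gli1-driven firefly luciferase reporter; series mostly up to about 92 µM; nearly all actives have a fitted effect of over 15% in size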)
How it was run: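 Quantitative high-throughput format using a Gli1-driven firefly luciferase reporter line derived from NIH/3T3 cells. After a 24 hr compound treatment at 37 C and 5% CO2, luminescence reported Gli1 response element activity.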

[18] = qHTS assay to identify small molecule phospholipidosis (PLD) inducers (AID 1259344; active = well fitted curve in the direction sought with a large enough effect; an effect the other way counts as inactive or inconclusive)
How it was run: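 Cells (HepG2, 900 per well) attach for 4 h, receive LipidTOX Red and compound together, incubate 24 h at 37 C, are fixed 30 min with paraformaldehyde/Hoechst, then imaged at one site per well.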

[19] = target: Estrogen receptor (Homo sapiens) (UniProt P03372); assay: qHTS assay to identify small molecule antagonists of the estrogen receptor alpha (ER-alpha) signaling pathway using the BG1 cell line in the presence of 0.1 nM 17-beta-estradiol (AID 1259244); also: nearly all actives have a fitted effect of over 50% in size
Estrogen receptor (Homo sapiens), sequence (P03372 whole entry, looked up): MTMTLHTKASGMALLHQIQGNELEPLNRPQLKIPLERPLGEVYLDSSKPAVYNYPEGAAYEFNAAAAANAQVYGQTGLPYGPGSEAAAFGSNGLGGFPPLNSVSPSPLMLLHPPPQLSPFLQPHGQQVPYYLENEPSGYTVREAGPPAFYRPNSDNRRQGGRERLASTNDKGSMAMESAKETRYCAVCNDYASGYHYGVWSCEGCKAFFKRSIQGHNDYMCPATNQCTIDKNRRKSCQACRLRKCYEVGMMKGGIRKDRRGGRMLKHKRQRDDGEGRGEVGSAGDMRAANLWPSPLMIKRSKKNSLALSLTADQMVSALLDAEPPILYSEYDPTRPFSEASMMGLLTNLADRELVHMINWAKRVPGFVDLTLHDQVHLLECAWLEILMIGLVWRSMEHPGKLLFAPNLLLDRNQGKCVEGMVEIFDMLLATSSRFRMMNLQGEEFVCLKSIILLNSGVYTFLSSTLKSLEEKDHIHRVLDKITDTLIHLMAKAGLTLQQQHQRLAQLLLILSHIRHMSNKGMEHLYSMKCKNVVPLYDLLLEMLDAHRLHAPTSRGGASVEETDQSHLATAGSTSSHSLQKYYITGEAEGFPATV
How it was run: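 Reporter is a stably transfected luciferase under four estrogen responsive elements in VM7Luc4E2 cells expressing native full-length ER-alpha; inhibition of 0.1 nM (final) 17beta-estradiol-driven signal over 22 h is read by luminescence.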

[20] = target: Androgen receptor (Homo sapiens) (UniProt P10275); assay: qHTS assay to identify small molecule antagonists of the androgen receptor (AR) signaling pathway using the MDA cell line in the presence of 0.5 nM R1881 (AID 1259243); also: nearly all actives have a fitted effect of over 50% in size
Androgen receptor (Homo sapiens), sequence (P10275 whole entry, looked up): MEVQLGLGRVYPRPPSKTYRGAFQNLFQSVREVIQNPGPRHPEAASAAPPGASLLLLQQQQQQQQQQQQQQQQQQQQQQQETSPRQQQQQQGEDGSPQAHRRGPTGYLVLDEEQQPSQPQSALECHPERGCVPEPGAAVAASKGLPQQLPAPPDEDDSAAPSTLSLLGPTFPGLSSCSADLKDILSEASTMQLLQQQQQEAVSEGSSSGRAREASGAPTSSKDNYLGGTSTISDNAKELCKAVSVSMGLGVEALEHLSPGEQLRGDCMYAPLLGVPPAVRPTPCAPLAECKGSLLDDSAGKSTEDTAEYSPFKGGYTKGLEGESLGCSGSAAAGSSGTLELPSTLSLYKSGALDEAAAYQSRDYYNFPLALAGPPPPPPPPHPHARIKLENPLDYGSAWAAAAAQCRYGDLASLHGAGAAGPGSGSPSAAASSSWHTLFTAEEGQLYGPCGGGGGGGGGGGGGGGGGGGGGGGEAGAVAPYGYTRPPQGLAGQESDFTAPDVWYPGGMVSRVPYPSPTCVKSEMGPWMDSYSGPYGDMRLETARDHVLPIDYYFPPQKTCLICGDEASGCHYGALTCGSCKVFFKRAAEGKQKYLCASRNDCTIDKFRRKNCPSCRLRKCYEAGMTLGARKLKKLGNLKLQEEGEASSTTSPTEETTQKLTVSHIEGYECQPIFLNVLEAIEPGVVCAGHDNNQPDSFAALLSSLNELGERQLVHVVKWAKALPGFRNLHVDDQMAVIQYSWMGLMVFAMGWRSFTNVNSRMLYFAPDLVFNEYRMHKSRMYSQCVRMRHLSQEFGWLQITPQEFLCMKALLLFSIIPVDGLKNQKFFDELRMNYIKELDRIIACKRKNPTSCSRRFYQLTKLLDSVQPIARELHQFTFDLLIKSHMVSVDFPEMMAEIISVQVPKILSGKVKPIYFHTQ
How it was run: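 Antagonist mode quantitative HTS in MDA-kb2 MMTV-luciferase cells, agonist R1881 at 0.5 nM final, 16 hr exposure at 37C and 0% CO2, luminescent detection.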
% is scaled to controls: 0 for no effect and ±100 for the full control effect.

CCCn1cc[n+](C)c1C
inactive: outcome [1] | Potency [2] | Potency [3] | outcome [4] | outcome [5] | Potency [6] | Potency [7] | outcome [8] | Potency [9] | outcome [10] | outcome [11] | outcome [12] | Potency [13] | outcome [14] | Potency [15] | Potency [16] | outcome [17]

C[N+]1(CC2COC(c3ccccc3)(c3ccccc3)O2)CCCCC1 (stereo unspecified)
inactive: cytotoxicity increase [1] -8.36% [at 15.8 µM] | cytotoxicity [2] -9.88% [at 15.8 µM] | cytotoxicity increase [3] -0.506% [at 15.8 µM] | cytotoxicity increase [4] -4.15% [at 15.8 µM] | activity change, negative = cytotoxic [5] -0.0866% [at 15.8 µM] | activity change, negative = cytotoxicity [6] -2.13% [at 15.8 µM] | activity change, negative = cytotoxicity [7] 0.757% [at 15.8 µM] | activity change [8] -8.9% [at 15.8 µM] | activity change, negative = cytotoxicity [9] -6.4% [at 15.8 µM] | cytotoxicity increase [10] 0.368% [at 15.8 µM] | activity change, negative = cytotoxicity [11] 0.56% [at 19 µM] | viability change, negative = cytotoxic [12] 1.83% [at 19 µM] | outcome [18] | activity change, negative = inhibition [13] 0.669% [at 19 µM] | activity change, negative = cytotoxicity [14] 0.214% [at 19 µM] | viability change, negative = cytotoxic [16] 14.2% [at 19 µM] | activity change [17] 0.753% [at 18.9 µM]

CC(=O)Oc1cccc(C)c1
inactive: outcome [1] | Potency [2] | Potency [3] | outcome [4] | outcome [5] | Potency [6] | Potency [7] | outcome [8] | Potency [9] | outcome [10] | outcome [11] | outcome [12] | outcome [19] | outcome [18] | Potency [13] | outcome [14] | Potency [15] | Potency [16] | outcome [17]

CC(C)C(=O)OC(=O)C(C)C
inactive: outcome [1] | Potency [2] | Potency [3] | outcome [4] | outcome [5] | Potency [6] | Potency [7] | outcome [8] | Potency [9] | outcome [10] | outcome [11] | outcome [12] | Potency [13] | outcome [14] | Potency [15] | Potency [16]

CCCCCCCCCCCCSC
inactive: outcome [1] | Potency [2] | Potency [3] | outcome [4] | outcome [5] | Potency [6] | Potency [7] | outcome [8] | Potency [9] | outcome [10] | outcome [11] | outcome [12] | Potency [13] | outcome [14] | Potency [15] | Potency [16]

CCOC(=O)OC(C)OC1=C(C(=O)Nc2ccccn2)N(C)S(=O)(=O)c2ccccc21 (stereo unspecified)
inactive: outcome [1] | Potency [2] | Potency [3] | outcome [4] | outcome [5] | Potency [6] | Potency [7] | outcome [8] | Potency [9] | outcome [10] | outcome [11] | outcome [12] | outcome [19] | outcome [18] | Potency [13] | outcome [14] | Potency [15] | Potency [16] | outcome [17]

N[C@H](C(=O)O)[C@@H](O)c1ccc(O)c(O)c1
inactive: outcome [1] | Potency [2] | Potency [3] | outcome [4] | outcome [5] | Potency [6] | Potency [7] | outcome [8] | Potency [9] | outcome [10] | outcome [11] | outcome [12] | outcome [19] | outcome [18] | Potency [13] | outcome [14] | Potency [15] | Potency [16] | outcome [17]

[O-][n+]1cccc(CO)c1
inactive: outcome [1] | Potency [2] | Potency [3] | outcome [4] | outcome [5] | Potency [6] | Potency [7] | outcome [8] | Potency [9] | outcome [10] | outcome [11] | outcome [12] | outcome [19] | outcome [18] | Potency [13] | outcome [14] | Potency [15] | Potency [16] | outcome [17]

CCOC(=O)C1=NOC(c2ccccc2)(c2ccccc2)C1
inactive: outcome [1] | Potency [2] | Potency [3] | outcome [4] | outcome [5] | Potency [6] | Potency [7] | outcome [8] | Potency [9] | outcome [10] | outcome [11] | outcome [12] | outcome [19] | Potency [13] | outcome [14] | Potency [16] | outcome [17]

CC[N+](CC)(CC)CCOc1cccc(OCC[N+](CC)(CC)CC)c1OCC[N+](CC)(CC)CC
inactive: outcome [1] | Potency [2] | Potency [3] | outcome [4] | outcome [5] | Potency [6] | Potency [7] | outcome [8] | Potency [9] | outcome [10] | outcome [11] | outcome [12] | Potency [20] | outcome [18] | Potency [13] | outcome [14] | Potency [15] | Potency [16] | outcome [17]

CC(CC=O)CC(C)(C)C (stereo unspecified)
inactive: outcome [1] | Potency [2] | Potency [3] | outcome [4] | outcome [5] | Potency [6] | outcome [8] | Potency [9] | outcome [10] | outcome [11] | outcome [12] | outcome [19] | Potency [13] | outcome [14] | Potency [15] | Potency [16]

CN1C(C)(C)CC(O)CC1(C)C
inactive: outcome [1] | Potency [2] | Potency [3] | outcome [4] | outcome [5] | Potency [6] | Potency [7] | outcome [8] | Potency [9] | outcome [11] | outcome [12] | outcome [19] | Potency [13] | outcome [14] | Potency [16] | outcome [17]

O=S(=O)(O)c1cccc2ccccc12
inactive: outcome [1] | Potency [2] | Potency [3] | outcome [4] | outcome [5] | Potency [6] | Potency [7] | outcome [8] | Potency [9] | outcome [10] | outcome [11] | outcome [12] | Potency [13] | outcome [14] | Potency [15] | Potency [16] | outcome [17]

CC12CCC(C(=O)C1=O)C2(C)C (stereo unspecified)
inactive: outcome [1] | Potency [2] | Potency [3] | outcome [4] | outcome [5] | Potency [6] | outcome [8] | Potency [9] | outcome [10] | outcome [12] | Potency [13] | outcome [14] | Potency [15] | Potency [16]

CC1(C)[C@@H]2CC[C@@]1(C)[C@H](O)C2
inactive: outcome [1] | Potency [2] | Potency [3] | outcome [4] | outcome [5] | Potency [6] | outcome [8] | Potency [9] | outcome [10] | outcome [12] | Potency [13] | outcome [14] | Potency [15] | Potency [16] | outcome [17]
